Laboratory results: ChEMBL document CHEMBL1201862, “PubChem BioAssay data set” (2004)
“And” between values parts separate entries of the source, which are not always exact repeats. Equal entries are not always repeated.

Test: M. tuberculosis growth inhibition, dose response, purified and synthesized samples, set 9 (AID 602435); call rule not given here
Type: functional

SMILES | IC90
O=C(c1ccc(CNc2c(N3CCCC3)c(=O)c2=O)cc1)N1CCC(c2ccccc2)CC1 | > 100 µM (active)
O=C(c1ccc(CNc2c(N3CCCC3)c(=O)c2=O)cc1)N1CCN(c2ccccc2)CC1 | > 83.3 µM (active)
O=C(c1ccc(CNc2c(N3CCOCC3)c(=O)c2=O)cc1)N1CCN(c2ccccc2)CC1 | > 100 µM (active)
CC1CC(C)CN(C(=O)C2CCC(CNc3c(N4CCCCC4)c(=O)c3=O)CC2)C1 (configuration not stated) | > 75 µM (active) and > 50 µM (active)
CC1CCCN(C(=O)C2CCC(CNc3c(N4CCCCC4)c(=O)c3=O)CC2)C1 (configuration not stated) | > 50 µM (active)
CC(C)OC(=O)CSc1ncnc2c1cnn2-c1ccccc1 | > 100 µM (active)
Cc1cccc(N2CCN(C(=O)c3ccc(CNc4c(N5CCC(C)CC5)c(=O)c4=O)cc3)CC2)c1C | > 50 µM (active)
O=C(NCCc1ccc(Cl)cc1)C1CCC(CNc2c(N3CCCCC3)c(=O)c2=O)CC1 (configuration not stated) | > 50 µM (active)
COc1ccc(N2CCN(C(=O)c3ccc(CNc4c(N5CCOCC5)c(=O)c4=O)cc3)CC2)cc1 | > 73.2 µM (active) and > 39 µM (active)
CC(=O)c1ccc(NC(=O)c2ccc(CNc3c(N4CCOCC4)c(=O)c3=O)cc2)cc1 | > 50 µM (active)
O=C(C1CCC(CNc2c(N3CCCCC3)c(=O)c2=O)CC1)N1CCCCC1 (configuration not stated) | > 50 µM (active)
CC1CCN(C(=O)c2ccc(CNc3c(N4CCCC4)c(=O)c3=O)cc2)CC1 | > 50 µM (active)
CC1CCCN(C(=O)c2ccc(CNc3c(N4CCCCC4)c(=O)c3=O)cc2)C1 (configuration not stated) | > 50 µM (active)
CC(C)CCNC(=O)CSc1nc2c(c(=O)[nH]1)CCCCC2 | > 100 µM (active)
O=C(c1ccc(CNc2c(N3CCCC3)c(=O)c2=O)cc1)N1CC=C(c2ccccc2)CC1 | > 44.6 µM (active) and > 50 µM (active)
CC1CC(C)CN(C(=O)c2ccc(CNc3c(N4CCCC4)c(=O)c3=O)cc2)C1 (configuration not stated) | > 50 µM (active)
O=C(c1ccc(CNc2c(N3CCCC3)c(=O)c2=O)cc1)N1CCc2ccccc2C1 | > 50 µM (active)
